Assay results reported in PubChem BioAssay AID720706 (Broad Institute, 2013).
The whole screen tested about 350,000 compounds, of which about 5,500 (1.6%) were called active.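 The calls were made as follows: active = significant combined selectivity score with lowered wild-type GFP, culture density cut under 30%, mutant RFP and density less affected; inactive = any of these conditions unmet.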 Only a selection was taken, and actives are over-represented in it overall.

Test: reduced GFP signal of wild-type E. coli, primary screen, bacterial rRNA inhibitor project, GFP/RFP fluorescence, OD600, single point (AID 720706)
Details: E. coli WT GFP vs humanized-ribosome RFP mutants, 24 h; GFP signal change (wild-type ribosome): stronger effect = lower value, DMSO median 0, no signal -100; OD600 change: measured here: OD600 growth, DMSO median 0, no signal -100; RFP signal change: measured here: RFP humanized mutant strains, DMSO median 0, no signal -100, concentration not given here

Structure (SMILES) | GFP signal change (wild-type ribosome) | OD600 change [%] | RFP signal change [%]
COc1ccc2c3c([nH]c2c1)[C@@H](CO)N(Cc1ccccc1OC)CC31CCN(C)CC1 | -0.945% (inactive) | 0.435 | 0.881
CC(C)NC(=O)N(C)C[C@H]1OCc2ccccc2-c2c(n(C)c3ccccc23)C(=O)N([C@H](C)CO)C[C@@H]1C | 0.94% (inactive) | 5.88 | -4.42
Cc1ccc2nc(-c3ccc(NC(=O)CN(C)S(=O)(=O)c4ccccc4)cc3)sc2c1 | 6.45% (inactive) | 6.57 | -1.11
COc1ccc2c3c(n(C)c2c1)[C@@H](CO)NCC31CCN(CC2CC2)CC1 | 8.18% (inactive) | 22.6 | -3.19
O=C(CCc1c[nH]c2ccccc12)NCCOc1ccccc1 | 7.54% (inactive) | 3.6 | 0.609
Cc1[nH]c2ccccc2c1/C=C(/C#N)C(=O)NC(C)C | -4.98% (inactive) | 5.32 | -3.18
CCN(CC)C(=O)C(=O)c1cn(CC(=O)NCc2ccc3c(c2)OCO3)c2ccccc12 | 10.3% (inactive) | -1.1 | 3.71
Cc1ccc(-n2c(C)cc(C(=O)CN3C(=O)C(=O)N(C4CCCC4)C3=O)c2C)cc1 | -12.3% (inactive) | -20.5 | 24
COc1ccc(CN2[C@H](CO)[C@@H]3c4ccccc4N(C(=O)C4CC4)C[C@@H]32)cc1 | -9.79% (inactive) | -9.13 | -1.21
COc1ccccc1NC(=O)N1CC(=O)N2[C@@H](CO)[C@H](c3ccc(C#CC4CC4)cc3)[C@@H]2C1 | -2.35% (inactive) | -11.8 | 0.376
COc1ccc(NC(=O)Nc2ccc3c(c2)C(=O)N([C@H](C)CO)C[C@H](C)[C@@H](CN(C)Cc2ccccc2)OCCCC[C@H](C)O3)cc1 | 2.43% (inactive) | -11 | 1.05
C[C@@H]1CN([C@H](C)CO)C(=O)c2cccc(NS(=O)(=O)c3ccc(F)cc3)c2O[C@@H]1CN(C)S(=O)(=O)c1ccc(Cl)cc1 | -1.76% (inactive) | -16.2 | -1.81
C[C@@H]1CN([C@H](C)CO)S(=O)(=O)c2ccc(C#CC(C)(C)O)cc2O[C@@H]1CN(C)Cc1ccccc1 | 1.3% (inactive) | -3.23 | -1.75
C[C@@H]1CN([C@H](C)CO)C(=O)c2cccc(NC(=O)CCCCCC(=O)Nc3ccccc3N)c2O[C@H]1CN(C)CC1CCCCC1 | -16.1% (inactive) | -30.3 | -6.11
CCOC(=O)C1(CCOc2ccccc2)CCN(Cc2cc(OC)cc(OC)c2)CC1 | -33.8% (active) | -25.8 | -6.01
O=C(NCCc1csc(-c2ccccc2)n1)c1ccccc1F | -24.5% (active) | -9.12 | 10.4
COc1ccc(S(=O)(=O)Nc2ccc3c(c2)CC(=O)N([C@H](C)CO)C[C@H](C)[C@@H](CN(C)C)O3)cc1 | 2.15% (inactive) | 13.2 | -1.01
COc1ccc(-c2ccc3n(c2=O)C[C@@H]2[C@@H](CO)[C@H](C(=O)Nc4ccccc4)[C@H]3N2C)cc1 | -5.3% (inactive) | -0.765 | -2.67
Cc1ccnc(NC(=O)CNC(=O)c2ccccc2)c1 | 0.565% (inactive) | 1.47 | 0.604
S=c1nc2ccccc2c2nc(-c3cccnc3)[nH]n12 | -0.36% (inactive) | -3.58 | -4.9
Cc1noc(C)c1NC(=O)Nc1ccc2c(c1)C(=O)N([C@H](C)CO)C[C@@H](C)[C@H](CN(C)Cc1ccncc1)O2 | 0.165% (inactive) | 5.53 | -0.035

Structure (SMILES) | GFP signal change (wild-type ribosome) | OD600 change [%] | RFP signal change [%]
CC1CCN(C(=S)c2ccc(-c3ccc(Cl)cc3Cl)o2)CC1 | -16.5% (inactive) | -16.4 | -6.12
COc1ccccc1C1CCN(C(=S)Nc2ccc(Br)cc2)CC1 | -36.8% (active) | -23.8 | -10.2
C[C@@H]1CN([C@H](C)CO)C(=O)Cc2cc(NC(=O)Cn3cnnn3)ccc2O[C@@H]1CN(C)S(=O)(=O)c1ccc(F)cc1 | 4.41% (inactive) | -2.05 | 0.611
COc1cccc(S(=O)(=O)N2CCCCN3[C@H](CO)[C@H](c4ccc(C#CC5CC5)cc4)[C@H]3C2)c1 | -57.8% (inactive) | -71 | -6.51
O=C(Cc1ccccc1)N1N=C(c2ccncc2)CC1(O)C(F)(F)F (centres undefined) | 7.85% (inactive) | -1.11 | 2.05
CCOc1ccc2nc(N(CCN(C)C)C(=O)c3ccc4ccccc4c3)sc2c1 | -29.3% (active) | -1.85 | 4.17
CCCNC(=O)N1CC2(C1)CN(Cc1cccc(F)c1)[C@@H](CO)c1[nH]c3cc(OC)ccc3c12 | 0.104% (inactive) | 3.77 | 0.338
CCN(CC)S(=O)(=O)c1ccc(N2CCOCC2)c(NC(=O)c2ccc(=O)n(C)n2)c1 | 18.6% (inactive) | 11.8 | -3.6
COc1cc(Cl)ccc1OCc1cc(C(=O)N(C)CCc2c(C)n[nH]c2C)no1 | -23.6% (active) | -18.4 | 4.51
C[C@@H]1CN([C@@H](C)CO)C(=O)c2cc(NC(=O)Nc3ccc(C(F)(F)F)cc3)ccc2O[C@@H]1CN(C)Cc1ccncc1 | 8.75% (inactive) | -38.7 | 31.2
Cc1onc(-c2c(F)cccc2Cl)c1C(=O)Nc1cccc(S(=O)(=O)N2CCCCC2)c1 | -6.88% (inactive) | -20.2 | -1.93
COc1cccc(NC(=O)CN(C)C(=O)c2cc(C3CC3)nn2-c2ccccc2)c1 | -29.5% (inactive) | -27.8 | -7.04
COCCCNC(=O)/C=C/c1ccc(OCc2c(F)cccc2Cl)cc1 | -4.38% (inactive) | -2.58 | -3.12
CN(O)C(=S)c1ccccc1 | -58% (inactive) | -75.2 | -15
C[C@H]1CN([C@@H](C)CO)C(=O)CCCn2nncc2CO[C@H]1CN(C)Cc1ccc2c(c1)OCO2 | -1.02% (inactive) | 5.54 | 0.27
CN(Cc1ccccc1)C(=O)C1CCCN(c2ncnc3c2nc2n3CCCCC2)C1 (centres undefined) | -30.8% (active) | -19.4 | -2.82
COc1ccc(C(C)=O)cc1COc1ccc(Cl)c(C)c1 | -21% (active) | 2.55 | 1.65
CN(CC(=O)NCc1cccnc1)S(=O)(=O)c1cc(Cl)ccc1Cl | 5.23% (inactive) | -2.3 | -0.601
CN(C)CCn1c(=S)[nH]c2ccc(Cl)cc2c1=O | 5.19% (inactive) | 0.375 | 2.03
CN1CCN(c2nc(Nc3ccc(O)cc3)nc3ccccc23)CC1 | -21.6% (active) | 2.64 | 1.85
CCCC#Cc1ccc([C@H]2[C@@H](CO)N3CCCCN(S(=O)(=O)Cc4ccccc4)C[C@H]23)cc1 | -54.1% (inactive) | -75.8 | -7.77

Structure (SMILES) | GFP signal change (wild-type ribosome) | OD600 change [%] | RFP signal change [%]
CO[C@@H]1CN(C)C(=O)c2cc(NC(=O)NC3CCCCC3)ccc2OC[C@@H](C)N(C(C)=O)C[C@H]1C | 1.07% (inactive) | 3.15 | -0.812
COc1ccc(CN(C)C[C@H]2OCc3cn(nn3)CCCC(=O)N([C@@H](C)CO)C[C@@H]2C)cc1 | -0.663% (inactive) | 4.94 | -1.83
CC(C)(C)NC(=O)NC(=O)COC(=O)Cc1ccc(Cl)cc1Cl | -19.2% (active) | -0.7 | -0.643
Cc1cc(SCc2c(F)cccc2Cl)nc(=O)[nH]1 | -15.5% (inactive) | 0.505 | -0.535
COc1ccc(C2/C(=C(/O)c3ccccc3)C(=O)C(=O)N2C)c(OC)c1 (centres undefined) | -2.38% (inactive) | 2.38 | -3.31
O=C(COC(=O)Cc1ccc(Cl)cc1Cl)NCc1ccco1 | -17.4% (inactive) | -6.25 | 0.815
CCCNC(=O)Nc1ccc2c(c1)C(=O)N(C)C[C@H](OC)[C@H](C)CN(Cc1ccncc1)[C@H](C)CO2 | 1.74% (inactive) | 6.36 | -1.58
COc1ccc2c3c(n(C)c2c1)[C@H](CO)NCC31CN(S(=O)(=O)c2cccc(C)c2)C1 | -0.56% (inactive) | -33 | 8.22
COC(=O)c1c(C)oc(C)c1S(=O)(=O)NCc1ccc(Cl)cc1 | -11.3% (inactive) | -4.55 | -0.764
Cc1noc(C)c1NC(=O)N(C)C[C@H]1OCCCC[C@@H](C)Oc2ccc(NC(=O)NC(C)C)cc2C(=O)N([C@@H](C)CO)C[C@H]1C | -0.208% (inactive) | -7.75 | -1.31
CCc1nc2ccccc2c(C(=O)OC2CCCCC2=O)c1C (centres undefined) | -34.4% (active) | -20.5 | 3.94
C[C@@H]1CN([C@@H](C)CO)S(=O)(=O)c2ccc(-c3cccc(C(=O)N(C)C)c3)cc2O[C@@H]1CN(C)C(=O)Nc1ccccc1 | -9.2% (inactive) | -5.97 | -2.53
COC(=O)c1cccc(NC(=O)c2cccc(N3C(=O)CCC3=O)c2)c1 | 0.987% (inactive) | 9.02 | 0.607
Cc1ccc(S(=O)(=O)NCCC(c2ccccc2)c2ccccc2)cc1C(=O)O | -40.5% (active) | -24.2 | -13.9
CCCC#Cc1ccc([C@H]2[C@H]3CN(C(=O)Nc4cc(F)ccc4F)CC(=O)N3[C@H]2CO)cc1 | -18.4% (inactive) | -50.2 | 11.1
C[C@@H]1CN([C@H](C)CO)C(=O)c2cc(NC(=O)NC3CCCCC3)ccc2O[C@H]1CN(C)C(=O)Nc1ccccc1 | 5.36% (inactive) | 10.1 | 2.7
CN1C(CC(=O)Nc2ccc(Br)cc2)c2ccccc2CC1(C)C (centres undefined) | -26.3% (active) | -20.9 | -0.455
CN(c1cccc(NC(=O)c2ccc(CN3CCc4ccccc4C3)cc2)c1)S(C)(=O)=O | -21.5% (active) | -11.3 | -3.92
Cc1cccc(NC(=O)c2ccc(S(=O)(=O)N(C)c3ccccc3)cc2)n1 | -16.8% (active) | -25 | 1.23
C[C@@H]1CN([C@H](C)CO)C(=O)Cc2cc(NS(=O)(=O)c3cn(C)cn3)ccc2O[C@@H]1CN(C)C(=O)Nc1ccccc1 | 6.08% (inactive) | 7.32 | -1.29
CC(C)NC(=O)Nc1ccc2c(c1)C(=O)N([C@H](C)CO)C[C@@H](C)[C@H](CN(C)S(C)(=O)=O)O2 | 0.569% (inactive) | 1.03 | -2.66
